Measurements taken from PubChem BioAssay (EPA / NIEHS).
Several values for one entry are separate records, joined by “and”; a condition that tells them apart may be missing. Equal values may be shown once. Results filed as inconclusive are left out. More than one record can exist for a structure, and the calls need not agree. Activity calls are given as the source filed them. Rule for the calls, unless noted: active = hit-call score of the fitted dose curve at least 0.9, where 1 is the maximum; inactive = score below 0.9.

Legend:
[1] = read-out: Collagen I, COL1A1 (gene 1277); experiment: BSK_MyoF_CollagenI: BioMAP Diversity Plus: MyoF Assay for Collagen I Biomarker Activity (AID 2284238); details: primary human lung fibroblasts
Method in brief: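 Collagen I levels measured by ELISA on human lung fibroblast cultures 24 h post-dosing, with curve fitting in the positive direction relative to DMSO; SRB staining of parallel wells marked cytotoxicity.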

[2] = read-out: Collagen III, COL3A1 (gene 1281); experiment: BSK_MyoF_CollagenIII: BioMAP Diversity Plus: MyoF Assay for Collagen III Biomarker Activity (AID 2284239); details: primary human lung fibroblasts
Method in brief: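 Collagen III biomarker quantified by ELISA in human lung fibroblast cultures 24 h after dosing. Activity fitted in the positive direction against DMSO as baseline.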

[3] = CCTE_Mundy_HCI_hNP1_Casp3_7: CCTE's Caspase-Glo 3/7 Assay in human neuroprogenitor cells for Apoptosis, Mundy Lab (AID 2284240)
Method in brief: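 Neuroepithelial-lineage stem cells from WA09 embryonic cells were treated with chemicals after 40–44 h of culture. Twenty-four hours later, caspase-3/7 activation was detected luminescently after a 30 min room-temperature reagent step, with DMSO as baseline.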

[4] = CCTE_Mundy_HCI_hNP1_CellTiter: CCTE's Cell Titer-Glo 2 Assay in human neuroprogenitor cells for Viability, Mundy Lab (AID 2284241; active = hit-call score of the fitted dose curve at least 0.9, where 1 is the maximum;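 for AC50: a hit is a drop in ATP luminescence versus DMSO meaning reduced viability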)
Method in brief: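 Measures ATP content in human neural progenitors derived from WA09 embryonic cells. Read-out at 26.5 hours after dosing, with DMSO serving as the negative control and baseline.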

[5] = read-out: Interleukin 17F (IL17F), IL17F (gene 112744); experiment: BSK_BT_xIL17F: BioMAP Diversity Plus: BT Assay for Interleukin 17F (IL17F) Biomarker Activity (AID 2284243); details: primary human B cells with PBMC
Method in brief: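 Human B cells co-cultured with PBMC; secreted IL-17F quantified by LumineX xMAP 24 hours after chemical dosing. Activity fitted in the positive direction against DMSO negative control as baseline.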

[6] = read-out: Actin alpha 1 (ACTA1), ACTA1 (gene 58); experiment: BSK_MyoF_ACTA1: BioMAP Diversity Plus: MyoF Assay for Actin alpha 1 (ACTA1) Biomarker Activity (AID 2284244); details: primary human lung fibroblasts
Method in brief: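 MyoF fibroblast system (human lung); a-SMA quantified via ELISA at 24 h; DMSO-normalised, gain-of-signal endpoint.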

[7] = read-out: Interleukin 2 (IL2), IL2 (gene 3558); experiment: BSK_BT_xIL2: BioMAP Diversity Plus: BT Assay for Interleukin 2 (IL2) Biomarker Activity (AID 2284245); details: primary human B cells with PBMC
Method in brief: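 Co-cultures of primary human B cells and PBMC are treated with chemical and sampled at 24 h. IL-2 secretion is quantified by Luminex xMAP, with DMSO-treated wells as baseline.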

[8] = read-out: Basic fibroblast growth factor (bFGF), FGF2 (gene 2247); experiment: BSK_MyoF_bFGF: BioMAP Diversity Plus: MyoF Assay for Basic fibroblast growth factor (bFGF) Biomarker Activity (AID 2284246); details: primary human lung fibroblasts
Method in brief: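 Fibroblasts from human lung, 24 h dosing. bFGF by ELISA; gain of signal over DMSO.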

[9] = read-out: Collagen IV, COL4A1 (gene 1282); experiment: BSK_MyoF_CollagenIV: BioMAP Diversity Plus: MyoF Assay for Collagen IV Biomarker Activity (AID 2284247); details: primary human lung fibroblasts
Method in brief: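 Lung fibroblasts (human primary) treated with chemicals were assayed after 24 h for Collagen IV using an ELISA, with DMSO serving as negative control and baseline for a positive-direction fit.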

[10] = read-out: Monokine induced gamma interferon (MIG), CXCL9 (gene 4283); experiment: BSK_KF3CT_MIG: BioMAP Diversity Plus: KF3CT Assay for Monokine induced gamma interferon (MIG) Biomarker Activity (AID 2284248); details: primary human keratinocytes with fibroblasts
Method in brief: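 Parallel cultures were stained with SRB (560 nm) to check cytotoxicity. MIG was quantified by ELISA in a primary human skin keratinocyte/fibroblast co-culture 24 h post-dosing, with gain of signal fitted relative to DMSO.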

[11] = read-out: Vascular cell adhesion molecule 1 (VCAM1), VCAM1 (gene 7412); experiment: BSK_BF4T_VCAM1: BioMAP Diversity Plus: BF4T Assay for Vascular cell adhesion molecule 1 (VCAM1) Biomarker Activity (AID 2284249); details: primary human bronchial epithelial cells with fibroblasts
Method in brief: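 Cell-surface VCAM-1 quantified by ELISA after 24 h chemical exposure of human bronchial epithelial/dermal fibroblast co-cultures, with SRB staining in parallel wells for cytotoxicity; DMSO baseline, positive-direction fitting.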

[12] = read-out: Collagen I, COL1A1 (gene 1277); experiment: BSK_hDFCGF_CollagenI: BioMAP Diversity Plus: hDFCGF Assay for Collagen I Biomarker Activity (AID 2284250); details: primary human foreskin fibroblasts
Method in brief: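 Readout: Collagen I by ELISA after 24 h compound treatment of primary human foreskin fibroblasts. Endpoint analysed for increases relative to DMSO; total protein by SRB in parallel wells flagged cytotoxicity.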

[13] = read-out: Interferon-inducible T-cell alpha chemoattractant (ITAC), CXCL11 (gene 6373); experiment: BSK_hDFCGF_ITAC: BioMAP Diversity Plus: hDFCGF Assay for Interferon-inducible T-cell alpha chemoattractant (ITAC) Biomarker Activity (AID 2284251); details: primary human foreskin fibroblasts
Method in brief: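 Chemical dosing of primary human foreskin fibroblast cultures preceded ELISA measurement of I-TAC at 24 h. Response was analysed in the positive direction using DMSO as baseline, while parallel SRB staining measured cytotoxicity.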

[14] = read-out: Plasminogen activator inhibitor-1 (PAI1), SERPINE1 (gene 5054); experiment: BSK_KF3CT_PAI1: BioMAP Diversity Plus: KF3CT Assay for Plasminogen activator inhibitor-1 (PAI1) Biomarker Activity (AID 2284252); details: primary human keratinocytes with fibroblasts
Method in brief: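 In this co-culture of primary human keratinocytes and foreskin fibroblasts, PAI-1 was measured by ELISA at 24 h and fitted upward from DMSO.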

[15] = read-out: Monocyte Chemoattractant Protein-1 (MCP1), CCL2 (gene 6347); experiment: BSK_IMphg_MCP1: BioMAP Diversity Plus: IMphg Assay for Monocyte Chemoattractant Protein-1 (MCP1) Biomarker Activity (AID 2284253); details: primary human endothelial cells with macrophages
Method in brief: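 ELISA readout of MCP-1 at 24 hours in IMphg co-cultures of venular endothelial cells and macrophages, normalised to DMSO; parallel cultures stained with sulforhodamine B for overt cytotoxicity.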

[16] = read-out: Interleukin-8 (IL8), CXCL8 (gene 3576); experiment: BSK_KF3CT_IL8: BioMAP Diversity Plus: KF3CT Assay for Interleukin-8 (IL8) Biomarker Activity (AID 2284254); details: primary human keratinocytes with fibroblasts
Method in brief: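 IL-8 by ELISA in primary human skin co-culture (keratinocytes plus fibroblasts) 24 h post-dose, DMSO as baseline. Cytotoxicity assessed in parallel by sulforhodamine B total-protein staining.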

[17] = read-out: Macrophage Inflammatory Protein-1 Alpha (MIP1a), CCL3 (gene 6348); experiment: BSK_IMphg_MIP1a: BioMAP Diversity Plus: IMphg Assay for Macrophage Inflammatory Protein-1 Alpha (MIP1a) Biomarker Activity (AID 2284255); details: primary human endothelial cells with macrophages
Method in brief: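 MIP-1a protein levels were quantified by ELISA after 24 h treatment of human endothelial cell–macrophage co-cultures, compared with DMSO. Parallel cultures were fixed with TCA and stained with 0.1% SRB to gauge overt cytotoxicity.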

[18] = read-out: Plasminogen activator inhibitor-1 (PAI1), SERPINE1 (gene 5054); experiment: BSK_MyoF_PAI1: BioMAP Diversity Plus: MyoF Assay for Plasminogen activator inhibitor-1 (PAI1) Biomarker Activity (AID 2284256); details: primary human lung fibroblasts
Method in brief: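 Human lung fibroblasts (MyoF system) were exposed to test chemicals for 24 h, then PAI-1 was quantified by ELISA. Activity was fitted in the positive (signal-gain) direction relative to DMSO vehicle as baseline.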

[19] = read-out: CD69, CD69 (gene 969); experiment: BSK_IMphg_CD69: BioMAP Diversity Plus: IMphg Assay for CD69 Biomarker Activity (AID 2284257); details: primary human endothelial cells with macrophages
Method in brief: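 Readout is ELISA for CD69 in primary human venular endothelial cell/macrophage co-culture, taken at 24 h post-dosing. SRB staining of parallel cultures gauged overt cytotoxicity; signal increase versus DMSO defined activity.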

[20] = CCTE_Mundy_HCI_Cortical_Synap_Neur_Matur_NeuronCount: CCTE's Synaptogenesis and Neurite Maturation Assay in rat cortical cells for Neuron Count, Mundy Lab (AID 2284242; active = hit-call score of the fitted dose curve at least 0.9, where 1 is the maximum;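 for AC50: hits reduce neuron count versus DMSO baseline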)
Method in brief: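 Measured at DIV 12: fluorescently labelled neurons (Hoechst nuclei, MAP2) in rat primary cortical cultures, counted by high-content imaging. AraC suppressed glia from DIV 5; DMSO served as negative control.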

Measured: AC50

OCCC(F)(F)C(F)(F)C(F)(F)C(F)(F)C(F)(F)C(F)(F)C(F)(F)C(F)(F)F
inactive: [3] | [4] | [9] | [12] | [16] | [17]
active: [1] 19.8 µM and 17.2 µM | [2] 14.5 µM and 10 µM | [5] 22.9 µM and 36.3 µM | [6] 14.6 µM and 15.1 µM | [7] 23.6 µM and 28.4 µM | [8] 17.4 µM and 10.7 µM | [10] 21.4 µM and 23.7 µM | [11] 8.57 µM and 8 µM | [12] 17.8 µM | [13] 12.4 µM | [14] 15.1 µM and 15.7 µM | [15] 49.6 µM and 45.9 µM | [18] 17.1 µM and 11.1 µM | [19] 30 µM and 7.45 µM

CC#C[C@]1(O)CC[C@H]2[C@@H]3CCC4=CC(=O)CCC4=C3[C@@H](c3ccc(N(C)C)cc3)C[C@@]21C
active: [3] 13.5 µM and 18.4 µM | [4] 27.4 µM and 21.6 µM | [20] 22.9 µM and 25.2 µM

C[C@@H]1C[C@H]2[C@@H]3CCC4=CC(=O)C=C[C@]4(C)[C@@]3(F)[C@@H](O)C[C@]2(C)[C@@]1(O)C(=O)COP(=O)(O)O
inactive: [1] | [2] | [5] | [6] | [8] | [9] | [10] | [11] | [12] | [13] | [14] | [16] | [18] | [19]
active: [5] 0.277 µM | [6] 267 nM | [7] 807 nM and 148 nM | [13] 1.1 µM | [15] 1.04 µM and 1.15 µM | [17] 946 nM and 574 nM

OCCC(F)(F)C(F)(F)C(F)(F)C(F)(F)C(F)(F)C(F)(F)F
inactive: [1] | [2] | [3] | [5] | [6] | [7] | [8] | [9] | [10] | [11] | [14] | [15] | [16] | [17] | [18] | [19]
active: [1] 54.6 µM | [5] 5.95 µM | [12] 30 µM and 46.9 µM | [13] 55 µM and 57.4 µM | [17] 42.4 µM

CC1=C(/C=C/C(C)=C/C=C/C(C)=C/C(=O)O)C(C)(C)CCC1
inactive: [3] | [20]

FC(F)(I)C(F)(F)C(F)(F)C(F)(F)C(F)(F)C(F)(F)I
inactive: [9] | [12]
active: [1] 4.42 µM [middle of 5 runs] | [2] 4.38 µM [middle of 5 runs] | [8] 8.27 µM [middle of 5 runs] | [10] 9.38 µM [middle of 5 runs] | [11] 6.79 µM [middle of 5 runs] | [12] 14 µM and 10.1 µM | [13] 5.16 µM [middle of 5 runs] | [14] 6.91 µM [middle of 5 runs] | [15] 39.8 µM [middle of 5 runs] | [16] 6.35 µM [middle of 5 runs] | [18] 6 µM [middle of 5 runs] | [19] 37.9 µM [middle of 5 runs]

CCCCCCCCCCCCCC[N+](C)(C)C
active: [1] 1.5 µM | [2] 1.85 µM | [5] 2.26 µM | [6] 2310 nM | [7] 1.67 µM | [8] 4.65 µM | [9] 5.43 µM | [18] 3.69 µM

NCC(F)(F)C(F)(F)C(F)(F)C(F)(F)C(F)(F)C(F)(F)C(F)(F)F
inactive: [1] | [2] | [5] | [6] | [7] | [8] | [9] | [10] | [11] | [12] | [13] | [14] | [15] | [16] | [17] | [18] | [19]
active: [13] 12.1 µM | [16] 13.5 µM

C=C(C)C(=O)OCCC(F)(F)C(F)(F)C(F)(F)C(F)(F)C(F)(F)C(F)(F)F
not listed: [20]
inactive: all other assays above

CN1CCC[C@H]1c1cccnc1
inactive: [3]
